Only some compounds are listed: those with a hit (about 3.3% of all), similar ones and a draw of the others.
AmpC no deterg – blocks E. coli AmpC beta-lactamase in detergent-free assay; Potency, µM (highest dose often 57.1 µM), inactives show at the highest dose activity change, negative = inhibition, most hits filed as inhibitors; AmpC nitrocefin hydrolysis, absorbance 480 nm, 0.0001% Triton; 330,000 compounds, 0.52% hits;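 also: plate controls were no compound for no effect and no enzyme for full effect; nearly all actives have a fitted effect of over 20% in size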
Target sequence (P00811 whole entry, looked up): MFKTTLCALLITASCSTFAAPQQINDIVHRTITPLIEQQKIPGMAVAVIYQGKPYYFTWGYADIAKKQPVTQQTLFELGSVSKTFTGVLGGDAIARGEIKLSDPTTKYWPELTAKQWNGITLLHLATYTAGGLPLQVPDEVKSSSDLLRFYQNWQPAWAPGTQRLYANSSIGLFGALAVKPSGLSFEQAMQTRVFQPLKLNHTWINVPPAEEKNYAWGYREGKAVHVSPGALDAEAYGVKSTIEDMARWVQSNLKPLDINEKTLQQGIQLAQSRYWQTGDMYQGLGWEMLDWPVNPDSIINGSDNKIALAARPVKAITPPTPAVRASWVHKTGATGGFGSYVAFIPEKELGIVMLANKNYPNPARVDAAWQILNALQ
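AmpC (5.3 nM in the dispensed reagent) in 20 mM phosphate pH 7.0 with 0.01% (detergent screen) or 0.0001% Triton X-100 was preincubated with compounds for 15 min at room temperature. Nitrocefin was then added from an 800 uM solution, and hydrolysis was followed at 480 nm.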
Sm TGR inh – inhibitors of Schistosoma mansoni thioredoxin glutathione reductase. Q962Y6. purified TGR, DTNB reduction, TNB absorbance 405 nm. Potency, µM (series often up to 114 µM), inactives show top-dose activity change, negative = inhibition, most hits filed as inhibitors. 360,000 compounds, 3% hits. AID 485364; also: nearly all actives have a fitted effect of over 60% in size
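First, TGR (20 nM dispensed) and NADPH were mixed with compound. Second, a 15 min room-temperature incubation followed. Third, further NADPH and then DTNB were added to start the reaction. Finally, TNB absorbance was monitored kinetically.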
AmpC detergent – blocks E. coli AmpC beta-lactamase in detergent assay | P00811 | 370,000 compounds, 0.041% hits | AmpC hydrolysis of nitrocefin, absorbance 480 nm, 0.01% Triton | Potency, µM (top dose mostly 114 µM), inactives show top-dose activity change, negative = inhibition, usual class: inhibitors;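 also: 0% = no-compound wells and -100% = no-enzyme wells; nearly all actives have a fitted effect of over 25% in size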
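AmpC (5.3 nM in the dispensed reagent) in 20 mM phosphate pH 7.0 with 0.01% (detergent screen) or 0.0001% Triton X-100 was preincubated with compounds for 15 min at room temperature. Nitrocefin was then added from an 800 uM solution, and hydrolysis was followed at 480 nm.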
Active calls of the source: *; ? = inconclusive; . = not tested or not shown; [ ] = remark or other dose. Calls follow the shape of the dose curve; as a rule, active = well fitted curve in the direction sought with a large enough effect; inconclusive = small, poorly fitted or top-dose-only effect, or another doubt; inactive = no such curve, though single readings can be large; an effect the other way counts as inactive or inconclusive. Unless noted, % is scaled to controls: 0 for no effect and ±100 for the full control effect; potency is read from the fitted curve at half-maximal effect.

SMILES	AmpC no deterg	Sm TGR inh	AmpC detergent
CC1=C(C(=O)Nc2ccccc2C(=O)NC2CCCCC2C)SCCO1 (configuration not stated)	-7%	-4%	1%
O=C(CSc1ccc(F)cc1)Nc1ccc2c(c1)C(=O)NC2=O	-27%	-10%	-19%
COc1ccc(S(=O)(=O)N2CCC(C(=O)NCCc3ccccc3)CC2)cc1	-5%	5%	?
Cc1[nH][nH]c(=O)c1C=NCc1ccc(Cl)cc1	0%	6%	?
CCOC(=O)CSc1n[nH]c(-c2ccco2)n1	-13%	-13%	?
CCOc1ccc(-c2nnc(SCC(=O)NCc3ccccc3)nc2-c2ccc(OCC)c(OC)c2)cc1OC	.	3%	4%
CC1Cc2cc(/C(O)=C3/C(=O)C(=O)N(CCCn4ccnc4)C3c3ccc(Br)cc3)ccc2O1 (configuration not stated)	5%	-17%	-3%
CCCc1nnc(NC(=S)Nc2ccccc2)s1	-26%	-2%	-13%
NC(=S)N1CCCc2ccccc21	-11%	0%	-5%
Cc1onc(-c2ccccc2Cl)c1C(=O)Nc1ccc(Br)cc1	-31%	-2%	-3%
CN(C)CCCC(=O)c1ccc2c(c1)OCO2	-41%	-30%	-6%
Cc1ccc(C)c(SCC(=O)c2ccc[nH]2)c1	-21%	0%	-2%
Cc1ccc(C(=O)NCCc2nnc3ccc(NCCCN4CCOCC4)nn23)cc1	-9%	-4%	?
CNC(=O)CSc1nnc(-c2ccco2)n1-c1ccccc1	-5%	-1%	-2%
COc1cc([C@@H]2Oc3cc(C4Oc5cc(O)cc(O)c5C(=O)[C@H]4O)ccc3O[C@H]2CO)ccc1O (some centres not stated)	-56%	45µM*	-19%
O=C(/C=C/c1ccco1)N1CCN(c2ncccn2)CC1	-12%	20µM*	4%
Cc1ccc(C(=O)CCS(=O)(=O)c2ccc(Br)cc2)cc1	-6%	0.4µM*	4%
COC(=O)[C@H](CCSC)NC(=O)Cn1cnc2c(NCc3ccccc3)ncnc21	-12%	.	.
CSc1sc(C(=O)Nc2ccc(F)cc2F)c2c1C=CCC2	-38%	?	5%
C#CC1CCCCC1NC(=O)Nc1cnccc1C(F)(F)F (configuration not stated)	8%	3%	0%
COc1ccc(S(=O)(=O)NCC2CCCN(Cc3ccc(C)o3)C2)cc1 (configuration not stated)	1%	35µM*	3%
COc1ccc(NC(=O)C2Cc3ccccc3CN2C(=O)c2ccco2)cc1 (configuration not stated)	-11%	?	4%
Cc1ccc(NC(=O)Cn2c(=O)oc3cc(S(=O)(=O)NCc4ccccc4)ccc32)cc1	.	8%	14%
Cc1ccccc1/C=C1\SC(=S)N(/N=C/c2cc([N+](=O)[O-])ccc2O)C1=O	28µM*	-19%	1%
C=CC[N+]1(C)CC[C@]23c4c5ccc(O)c4O[C@H]2C(=O)CC[C@@]3(O)[C@H]1C5 (some centres not stated)	-16%	50µM*	?
SMILES	AmpC no deterg	Sm TGR inh	AmpC detergent
O=C(NCC1COc2ccccc2O1)c1ccc(NC(=O)C(c2ccccc2)c2ccccc2)cc1 (configuration not stated)	-38%	8%	5%
CCCc1nn2c(=O)c(C(c3ccc(C)cc3)c3c(O)nc4sc(CCC)nn4c3=O)c(O)nc2s1	-39%	?	-2%
Cc1oc(-c2ccc(Cl)cc2)nc1CS(=O)CC(=O)NC1CCCCCC1 (configuration not stated)	130%	10µM*	-2%
Cc1ccc(-n2nnnc2CCl)cc1	4%	5.6µM*	-5%
CN(C)S(=O)(=O)c1ccc(Cl)c(C(=O)NC2=NCCS2)c1	-15%	0%	-4%
O=C1CC(=O)Nc2cc(S(=O)(=O)N3CCN(c4ccc([N+](=O)[O-])cc4)CC3)ccc2N1	-49%	11µM*	1%
O=C(CSc1ncnc2sc3c(c12)CCCC3)NC1CCS(=O)(=O)C1 (configuration not stated)	26%	.	.
COc1ccccc1OCC(=O)N/N=C/C=C/c1ccc([N+](=O)[O-])o1	-16%	45µM*	-2%
CC(=O)/C=N/Nc1ccccc1	-10%	-30%	?
CNc1ncnc(Sc2ccc(Cl)cc2)c1[N+](=O)[O-]	76%	0.56µM*	-8%
Cc1c(N=Cc2ccc(-c3ccc(Cl)cc3)o2)c(=O)n(-c2ccccc2)n1C	-22%	3%	-14%
CCN(CC)CCNC(=O)c1ccc(Cn2c(SCc3ccccc3)nc3cccnc32)cc1	.	37%	24%
O=C1c2ccccc2-c2ccc(C(=O)N3CCCCC3)cc21	29%	2%[57.1 µM]	-3%
CCCN(CC(=O)Nc1ccccc1C)C(=O)COC(=O)CSc1ccc([N+](=O)[O-])cc1	-6%	-4%	?
CN1CCC(=NNc2ccc(S(=O)(=O)N3CCOCC3)cc2[N+](=O)[O-])CC1	-11%	?	-9%
Cc1ccc(Cc2c(C)nc3nc(SCC(=O)NC4CCC(C)CC4)nn3c2C)cc1 (configuration not stated)	.	1%	15%
O=C(NCCC(=O)N1CCC2(CC1)NCCc1[nH]cnc12)c1cccc(Br)c1	-15%	-7%	0%
O=C(NCc1cccnc1)/C(=C\c1ccc(-c2ccc(Br)cc2)o1)S(=O)(=O)c1ccccc1	-4%	50µM*	2%
O=[N+]([O-])/C(=C\Nc1ccccc1)S(=O)(=O)c1ccccc1	-24%	40µM*	?
CCCCC(=O)NC(=S)Nc1ccc(S(=O)(=O)N2CCCC2)cc1	13µM*	7%	-11%
COc1ccc(-c2noc(Cn3c(=O)c4ccccc4n(CC(=O)Nc4cccc(OC)c4)c3=O)n2)cc1	.	5%	13%
Cc1ccc(C2/C(=C(/O)c3cnn(-c4ccccc4)c3C)C(=O)C(=O)N2CCCN2CCOCC2)o1 (configuration not stated)	34%	10µM*	-8%
COC(=O)CCCC1=CC2=CC(=O)C(C)(OC(=O)c3cccs3)C(=O)C2=CN1Cc1ccco1 (configuration not stated)	60%	35µM*	-6%
CCOC(=O)N1CCN(C(=O)Cn2c(=O)sc3ccccc32)CC1	-7%	11%	-3%
O=C(CSc1nc2c([nH]c3ccccc32)c(=O)n1-c1ccc(F)cc1)Nc1ccc2c(c1)OCCO2	.	15%	-6%
SMILES	AmpC no deterg	Sm TGR inh	AmpC detergent
CCN(CC)c1ccc(NC(=O)CSc2nc3ccccc3c(=O)[nH]2)cc1	20µM*	-3%	?
CC(C)N(C1=CC(=O)OC12CCCCC2)C(C)C	-2%	11%	0%
CCCn1c(=O)c(C(=O)Nc2ccccc2C)c(O)c2ccccc21	-19%	45µM*	?
COCCN1C=C2C(=O)C(C)(OC(=O)CCC(=O)OC)C(=O)C=C2C=C1C1CC1 (configuration not stated)	-1%	-10%	0%
CCOC(=O)C1=C(C)NC(SCC(=O)Nc2cc(C)on2)=C(C#N)C1c1cccs1 (configuration not stated)	3%	-6%	4%
C=CCNC1=C(Cl)C(=O)N(Cc2ccccc2)C1=O	-18%	40µM*	0%
COCCn1c(Sc2nc(C)cs2)nc2c1c(=O)[nH]c(=O)n2C	0.16µM*	-11%	-1%

Compound activity as filed in PubChem BioAssay.
